Source: PubChem BioAssay
Compounds with a hit are over-represented: about 7.6% of the library has one in this group of screens.
Cy5 interf NS3h: counter-screen for HCV NS3 helicase inhibitors: fluorescence interference | AID 720488 | Cy5-dT15 DNA with NS3h; actives lie on both sides; signal over control mean, under 1 quenches | fluorescence interference ratio at 100 µM | 16,000 compounds, 6% hits;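 active means compound fluorescence over control fluorescence at most 0.8, a quencher, or at least a set upper limit, an enhancer; inactive means ratio between 0.8 and the set upper limit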
HCV NS3h FP: hepatitis C NS3 helicase inhibition, primary screen; 16,000 compounds, 1.6% hits; inhibition, % at 100 µM; AID 687043; NS3h Cy5-dT15 DNA binding, fluorescence polarization;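 active means inhibition above the average over every tested compound plus 3 SD, cut at about 40% in these data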
* marks the source's active call; other numbers are inactive results.

SMILES | Cy5 interf NS3h | HCV NS3h FP
CC1(C)CC(=O)C/C(=N\NC(=O)c2ccccc2)C1 | 0.94 | 1
Cc1ccc(N2C(=O)NC(=O)/C(=C\c3ccc(C)s3)C2=O)cc1 | 0.82 | -5
Nc1ccc(S(=O)(=O)N2CCCCCC2)cc1 | 0.75* | 2
Cc1cc(/C=C2\C(=O)NC(=O)N(c3cccc(Cl)c3)C2=O)c(C)n1-c1cccnc1 | 0.98 | 2
Cc1[nH]c2ccccc2c1/C=N\NC(=O)c1cccc([N+](=O)[O-])c1 | 0.63* | -2
Cc1cc2ncn(C(=O)c3ccc([N+](=O)[O-])cc3)c2cc1C | 0.94 | 7
O=C1N/C(=N\N=C/c2ccccc2O)SC1Cc1ccccc1 (stereo unspecified) | 1.1 | -5
COc1cc([N+](=O)[O-])ccc1-c1ccc(/C=C2\C(=O)NC(=S)N(c3ccc(C)cc3)C2=O)o1 | 1.1 | 23
CCOC(=O)C(C)Oc1ccc2c(oc(=O)c3ccccc32)c1C (stereo unspecified) | 1.1 | 10
C=CCOc1ccc2c(=O)c(-c3ccccc3OC)coc2c1 | 1.1 | 7
O=C(COc1cccc2ccccc12)NCC1CCCO1 (stereo unspecified) | 0.77* | 10
COc1cc(/C=C2\SC(=S)N(C(C)C(=O)O)C2=O)ccc1O (stereo unspecified) | 1 | 14
O=C(NCCOc1ccccc1F)c1cccc2ccccc12 | 0.99 | 18
C/C(=C\c1ccccc1)C(=O)Nc1c(C)n(C)n(-c2ccccc2)c1=O | 1 | -6
COc1ccc(C(=O)N/C(=C\c2ccc(-c3cccc([N+](=O)[O-])c3)o2)C(=O)NCCCN2CCOCC2)cc1 | 0.77* | 11
CCOc1ccccc1NC(=O)CN(c1cc(Cl)cc(Cl)c1)S(C)(=O)=O | 0.95 | 14
CC1CC(Nc2ccccc2)c2ccccc2N1C(=O)COc1ccc(Cl)cc1 (stereo unspecified) | 1 | 9
COC(=O)/C=C1\Nc2cc([N+](=O)[O-])ccc2NC1=O | 0.72* | 12
O=C1NC(=S)N/C1=C\c1ccccc1OCc1ccc([N+](=O)[O-])cc1 | 0.67* | -5
O=C(NCC1CCCO1)C(=O)Nc1ccc(F)cc1 (stereo unspecified) | 1 | 2
CCOC(=O)c1ccc(N2NC(=O)/C(=C/c3ccc(O)c(OCC)c3)C2=O)cc1 | 0.73* | 2
O=C(COc1cccc2ccccc12)NCc1ccccn1 | 0.91 | 1
Cc1cc(C)c2sc(NC(=O)c3cccc(Cl)c3)nc2c1 | 1.1 | 23
CC(=O)Oc1ccccc1/C=N\NC(=O)/C(=C\c1ccc2c(c1)OCO2)NC(=O)c1ccccc1 | 1.1 | 20
COc1ccc(CCNC(=O)CN(c2ccccc2C)S(C)(=O)=O)cc1OC | 1 | -1
SMILES | Cy5 interf NS3h | HCV NS3h FP
COc1ccc(CC2S/C(=N/N=C\c3ccc(C(C)C)cc3)NC2=O)cc1 (stereo unspecified) | 1 | 5
N/C(=N\OCC(=O)Nc1ccc(F)cc1)c1nonc1N | 1 | 0
Clc1ccc(-c2nc(-c3cccnc3)no2)c(Cl)c1 | 1.1 | 9
CCOC(=O)C1=C(C)N=c2s/c(=C\c3ccc([N+](=O)[O-])o3)c(=O)n2C1c1ccccc1Cl (stereo unspecified) | 0.71* | 19
O=C(Oc1ccc(Oc2ccccc2)cc1)c1ccc(Br)o1 | 1.2* | 10
O=C(NC(=S)Nc1cccc(Cl)c1)c1ccco1 | 0.99 | -1
O=C1CSC(=Nc2ccc(O)cc2)N1 | 0.99 | 4
Clc1ccccc1Cc1noc(-c2ccc(Br)cc2)n1 | 1.1 | -2
CCc1cc2c(C)c(CC)c(=O)oc2cc1OCC(C)=O | 1 | -4
Cc1ccc(S(=O)(=O)N(C)CCCC(=O)Nc2cccc(C)c2)cc1 | 0.99 | 5
CN1C(=O)/C(=C2/C(=O)N(CC(N)=O)c3ccccc32)SC1=S | 0.88 | 3
O=C(COc1ccccc1[N+](=O)[O-])Nc1ccc2oc(-c3ccccc3Br)nc2c1 | 1.1 | -20
Cc1[nH]n(-c2ccccc2)c(=O)c1/C=N\NC(=O)COc1ccc(C(C)(C)C)cc1 | 0.91 | 5
CCOC(=O)C1=C(C)N=c2s/c(=C\c3ccc([N+](=O)[O-])o3)c(=O)n2C1c1ccc(C)cc1 (stereo unspecified) | 0.75* | 13
CC(O)CP(=O)(c1ccccc1)c1ccccc1 (stereo unspecified) | 1.1 | -4
COc1cccc(/C=C2/C(=O)NC(=O)N(c3cc(C)cc(C)c3)C2=O)c1O | 1.1 | 16
COC(=O)c1cc(N2C(=O)C3C4C=CC(C5CC45)C3C2=O)ccc1Cl (stereo unspecified) | 0.69* | 8
Cc1cc(C)nc(N=C(N)Nc2ccc(Cl)cc2C(=O)c2ccccc2)n1 | 0.79* | 1
CCOc1ccc(NC(=O)c2ccc(S(=O)(=O)N(C)C)cc2)c([N+](=O)[O-])c1 | 0.57* | 16
CCOC(=O)C1=C(O)/C(=C/c2ccc(Cl)cc2)SC1=Nc1ccc(C)cc1 | 0.81 | -1
Cc1ccc(SCc2cc(=O)n(-c3nc4ccccc4s3)[nH]2)cc1 | 0.94 | 20
COc1ccc(N)cc1-n1c(C)ccc1C | 0.4* | 4
